# Assay outcomes: PubChem, National Center for Advancing Translational Sciences (NCATS)
# Compounds with a hit are over-represented: about 7.9% of the library has one in this group of screens.
# HCV inhibitor: qHTS Assay for Inhibitors of Hepatitis C Virus (HCV) | AID 651820, 2012 | Huh7.5.1 HCVcc-Cre infection, luciferase reporter, 44 h | Potency, µM (series often up to 41.8 µM), for the others: top-dose activity change, negative = inhibition, most hits filed as inhibitors | 340,000 tested, 3.4% active; active = well fitted inhibition curve with a large enough effect; inconclusive = small, poorly fitted or top-dose-only effect, or another doubt; inactive = no such curve, though single readings can be large or run the other way; note: potency is the fitted concentration of half-maximal effect
#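 Cells seeded at 1,000/well and cultured 4 h, then compounds added followed by HCVcc-Cre virus (~0.5 moi). After 44 h further culture, luciferase substrate was added, plates held 15 min at room temperature, and luminescence read for 15 sec.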
# Lassa entry inh: qHTS for Inhibitors of binding or entry into cells for Lassa Virus; Lassa virus pseudotype entry inhibition, cell reporter; Potency, µM (titrated, usually from 37.9 µM), for inactives: top-dose activity change, negative = inhibition, hits mostly inhibitors; 300,000 tested, 1.2% active; AID 540256, 2011; calls by dose curve; tested in HEK293 cells; note: potency is the fitted concentration of half-maximal effect; nearly all actives have a fitted effect of over 50% in size
# MARV entry inh: qHTS for inhibitors of binding or entry into cells for Marburg Virus; Marburg virus pseudotyped entry inhibition, cell reporter; Potency, µM (doses to about 37.8 µM), for inactives: top-dose activity change, negative = inhibition, actives largely listed as inhibitors; 300,000 tested, 1.8% active; AID 540276, 2011; calls by dose curve; tested in HEK293 cells; note: potency is the fitted concentration of half-maximal effect
# FMDV antiviral: High Throughput Screening for Foot and Mouth Disease Virus Antivirals | FMDV antiviral cell-based qHTS | Potency, µM (series often up to 57.9 µM), without a hit: at the top dose activity change, negative = inhibition, hits mostly inhibitors | 410,000 tested, 1.2% active; calls by dose curve; tested in HEK293T cells; note: read-out not given here; potency is the fitted concentration of half-maximal effect; nearly all actives have a fitted effect of over 45% in size
# HCMV antiviral: qHTS Assay for inhibitors of the human cytomegalovirus (HCMV) | HFF cells, HCMV-luciferase reporter, 72 h; hits give low values | activity change, negative = inhibition, % at 57.5 µM | 410,000 tested, 4.5% active | AID 1259415, 2018; in the data active = activity change below about -60%; inconclusive = no clear call, values can overlap the other calls; inactive = above about -39%
#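 Cell-based, HFFs, 1000 cells/well, 16 h 37C; cpds in DMSO + HCMV-luc, MOI 1 PFU/cell; 72 h 37C; OneGlo luminescence after 5 min RT; norm. to buffer vs Salinomycin 10uM.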
# Numbers without * were called inactive; ? = inconclusive; . = no result shown; ! = not confirmed by another sample; [ ] = dose if it differs, or a comment. % is set by controls: 0 for no effect and ±100 for the full control effect.
SMILES,HCV inhibitor,Lassa entry inh,MARV entry inh,FMDV antiviral,HCMV antiviral
NC(=S)N/N=C/c1ccccc1OCc1cccc(Cl)c1,11µM*,-27%,?,?,.
CCOC(=S)SCC(=O)Nc1nc(-c2ccccc2)cs1,-10%,?,?,-15%,-73*
CC(Cc1ccccc1Sc1ccccc1)N(C)C (stereo not drawn),10%,?,?,-19%,-63*
Cc1cccc(CS(=O)(=O)CC2Nc3ccc(C(=O)NCc4ccccc4Cl)cc3NC2=O)c1 (stereo not drawn),.,-15%[46.1 µM],.,-12%,-33
O=S(=O)(Nc1nc2ccccc2nc1Nc1ccccc1Br)c1ccccc1,.,-5%[46.1 µM],21%[46.1 µM],0%,34
CCOc1ccc(CN(C)c2ccc(S(=O)(=O)N3CCN(C)CC3)cc2[N+](=O)[O-])cc1OC,?,-30%,?,?,.
Cn1c(-c2ccccc2)c[n+]2c1-c1ccccc1C2,11µM*,.,.,12%,?
O=C(Nc1ccn2ccnc2n1)c1ccccc1C(F)(F)F,.,.,.,.,-13
COc1cccc(NC(=O)Nc2nc(SC(C)(C)C)ns2)c1,?,.,.,-29%,-95*
CN1CCN(C(=O)CCN2C(=O)/C(=C\c3ccc(Cl)cc3Cl)SC2=S)CC1,0%,?,1%[46.1 µM],35µM*,-18
Cc1nnc(SCC(=O)N/N=C/c2cn(-c3ccccc3)nc2-c2ccccc2)n1-c1ccccc1,?,?,?,28µM*,3
CCc1nc(N2CCN(C(C)=O)CC2)c(C#N)c2c1COC(C)(C)C2,-3%,.,.,-18%,-8
Cc1ccc(-c2cn(-c3ccc(SC(F)F)cc3)c3[n+]2CCC3)cc1,?,-24%,?,?,-98*
O=C(NCCN1CCOCC1)c1ccccc1N1C(=O)[C@@H]2Cc3c([nH]c4ccccc34)C(c3ccc(F)cc3)N2C1=O (stereo partly drawn),-18%,.,.,-19%,-75*
CC(=O)Nc1cccc(NC(=O)C(=O)c2cn(CC(=O)N3CCCC3)c3ccccc23)c1,.,.,.,35%,9
Cc1oc2ncnc(N3CCCCC3)c2c1C(=O)Nc1cccc(Cl)c1C,.,-17%[46.1 µM],.,-17%,?
Cc1ccc2onc(CNC(=O)N3CCN(c4cccc(C)c4C)CC3)c2c1,.,-14%[46.1 µM],.,-18%,-4
Cc1cc(=O)n2c(sc3ccccc32)c1C#N,-18%,4%,10%[46.1 µM],0%,-91*
COc1cc2c(cc1OC)C1(Nc3c-2c(-c2ccccc2)nn3-c2ccccc2)C(=O)Nc2ccccc21 (stereo not drawn),13µM*,-25%,?,-29%,-15
Cc1ccc2[nH]c(CSc3nnc(NC(=O)c4ccc(Cl)cc4)s3)cc(=O)c2c1,.,-29%[46.1 µM],.,-3%,9
COc1ccc(CN2C(=O)C(n3ccc4ccccc43)c3cc(F)ccc32)cc1 (stereo not drawn),.,.,.,.,14
O=C(Cc1nc2ccccc2[nH]1)c1ccc(Br)cc1,-17%,-17%,-12%[46.1 µM],3%,0
CCC[C@H]1[C@@H](NS(=O)(=O)c2ccc(C)cc2)CC[C@@]23CCCN2C(=O)CCC[C@@H]13,.,.,.,.,-103*
Cc1ccc(C(C2=C(O)CC(C)(C)CC2=O)C2C(=O)CC(C)(C)CC2=O)s1 (stereo not drawn),10%,?,2%,?,-9
Cc1c(Br)c(C(=O)NNC(=O)c2ccc(C(C)(C)C)cc2)nn1C,-11%,.,.,28%,-61*
CCCCCCC(O)(c1ccccc1)C(CN1CCOCC1)c1ccccc1 (stereo not drawn),?,.,.,?,-76*
CCOc1ccccc1N(CC(=O)N1CCC(C)CC1)S(=O)(=O)c1ccc(C)cc1,.,-17%,?,36%,-19
CC(C)c1ccc(NC(=O)N[C@H]2CC[C@@]34CCCN3C(=O)CCC[C@H]4C2Cc2ccccc2)cc1 (stereo partly drawn),.,.,.,.,9
